Our source for the binding signal values is article PMC7819943, “Rice protein-binding microarrays: a tool to detect cis-acting elements near promoter regions in rice”.

Over roughly 39,000 sequences, “fluorescence intensity (a.u.)” has its median near 4,300; the highest 2% begin near 39,000. The sample holds the highest values, similar sequences and a random draw of the others, so the mix is not that of the screen.

This test has as its target T1, OsSMF1 (Oryza sativa, UniProt Q6ZLB0 1-436).
T1 sequence: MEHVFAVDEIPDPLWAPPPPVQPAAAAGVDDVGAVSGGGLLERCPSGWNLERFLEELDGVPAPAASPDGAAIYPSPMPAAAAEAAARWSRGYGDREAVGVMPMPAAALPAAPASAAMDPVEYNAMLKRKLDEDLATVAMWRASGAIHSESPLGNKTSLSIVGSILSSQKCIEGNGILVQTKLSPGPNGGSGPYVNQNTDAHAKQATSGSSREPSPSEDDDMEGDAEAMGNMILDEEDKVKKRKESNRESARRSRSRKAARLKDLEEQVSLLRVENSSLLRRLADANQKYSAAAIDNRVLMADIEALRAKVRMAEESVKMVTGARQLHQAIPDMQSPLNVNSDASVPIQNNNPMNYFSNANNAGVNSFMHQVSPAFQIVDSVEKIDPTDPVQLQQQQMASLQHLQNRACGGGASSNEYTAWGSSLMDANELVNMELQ
Kind of test: protein-binding microarray (RPBM); PBS, 2% BSA, 51.3 ng/ul salmon testes DNA, 50 uM zinc acetate, 200 nM TF, 25 C, 1 h; high values mean tight binding. Particulars: protein: recombinant; tags: N-terminal polyhistidine and DsRed monomer fusion (pET32a); chain copies: 2; label: CyDye5-dUTP incorporated in the synthesized complementary strand; 3' TTTTT single-stranded linker to array surface; dsDNA, one strand shown. Summed up: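 Transcription factors, each fused N-terminally to a polyhistidine tag and DsRed, were expressed in E. coli BL21-CodonPlus and purified on Ni–NTA. A custom Agilent array was made double-stranded by primer extension with Cy5-dUTP and blocked with 2% BSA. It was incubated with 200 nM protein in PBS, 2% BSA, salmon testes DNA and 50 µM zinc acetate at 25 °C for 1 h, then washed. The binding signal is per-feature fluorescence intensity (arbitrary units) read on an Axon 4000B scanner.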
As to “CATGTCAGGACGCCACGTCATCATGCTCTCTCTTTCCCCTCGGAGTCACCTAGTGCAG”, the binding signal is 33600 fluorescence intensity (a.u.).
As for “TTTGCGAACGTAATTCCATTAATTAAACACACGTCTATATCGGAGTCACCTAGTGCAG”, the binding signal was 3220 fluorescence intensity (a.u.).
Under “AGATCAGCAAGCGAACTGAATTTAATCAAATGTACTAGTACGGAGTCACCTAGTGCAG” stands 23000 fluorescence intensity (a.u.); under “TGAGAGAGAATTGCATTTTATGACATGCCCATATGATGATCGGAGTCACCTAGTGCAG”, 17600 fluorescence intensity (a.u.).
Under “GTAGAATTATAAAATATATTGTGTACACAATAGGTTTATGCGGAGTCACCTAGTGCAG” stands 3330 fluorescence intensity (a.u.); under “TAAGAAAACTACAGCTTTATTACTCAAACTTAATATTAACCGGAGTCACCTAGTGCAG”, 39800 fluorescence intensity (a.u.).
With “CCAACTTTTCCATCACATCGTTCCAATTTCAACCAAACTTCGGAGTCACCTAGTGCAG”, the binding signal was 21900 fluorescence intensity (a.u.).
Under “AAAATCATACGAACGGAAAAGCAAAAGATAGAAGCCAAAACGGAGTCACCTAGTGCAG” stands 16500 fluorescence intensity (a.u.).
Under “GGTCCCGTCAGGGAAGGACCCCACGTCCTCGGTTCCATTCCGGAGTCACCTAGTGCAG” stands 3910 fluorescence intensity (a.u.).
As for “AATTTACAAGGTAAAATTTTATACCACCTTATATACTTTGCGGAGTCACCTAGTGCAG”, the binding signal is 4160 fluorescence intensity (a.u.).
Under “TTTGTCCTACGTGGCGTACGCGTGGCAATCCAGTCATAATCGGAGTCACCTAGTGCAG” stands 20400 fluorescence intensity (a.u.); under “TCATACACATACAACTTTTCAGTCACATCATTTACAATTTCGGAGTCACCTAGTGCAG”, 29000 fluorescence intensity (a.u.); under “CTCATCTCAAGCTTTTCTCTCTCTCTCTCTCTTTGCACTACGGAGTCACCTAGTGCAG”, 4680 fluorescence intensity (a.u.).
Under “TTCTACTATGTCATTCTAGTACTATATAAAACTACTATGCCGGAGTCACCTAGTGCAG” stands 3690 fluorescence intensity (a.u.); under “GACGTGGTAAGTTAACTTGGTTAAAATGTGCTGACGTGGTCGGAGTCACCTAGTGCAG”, 24700 fluorescence intensity (a.u.).
Consider “ACTCCGGTCCAGGAAAATTATTCCTATAGTAATGTAATAACGGAGTCACCTAGTGCAG”, for which the binding signal was 42900 fluorescence intensity (a.u.).
Under “TACACTGGTGGATGTGAATCATTGGAATGCATGCCTCCTGCGGAGTCACCTAGTGCAG” stands 3810 fluorescence intensity (a.u.); under “GACACGTATGATTTGTGTGGTAGTACATAGCACGCACGCACGGAGTCACCTAGTGCAG”, 35800 fluorescence intensity (a.u.).
For the sequence “AAGCTAGTACAAGATGCGAAATGTCGTCAGATTCAGAGATCGGAGTCACCTAGTGCAG”, the binding signal was 3580 fluorescence intensity (a.u.).
Under “CCGTCTTTTCTTTCTTCACGCCAGCGTCGCCGTGGTCAAGCGGAGTCACCTAGTGCAG” stands 3650 fluorescence intensity (a.u.); under “ATCACATCAAAACTTTTCTACACATATAAACTTCTAACTTCGGAGTCACCTAGTGCAG”, 27400 fluorescence intensity (a.u.).
Under “CCATTGATTGATTATCAGTGGGCGTAATCATCAGTCTAAACGGAGTCACCTAGTGCAG” stands 42100 fluorescence intensity (a.u.).
Regarding “GTGTGAGGTTCATGCTGGGCGGTGACGCGACGGCGGAGACCGGAGTCACCTAGTGCAG”, the binding signal is 6730 fluorescence intensity (a.u.).
On to “AGCTTGTGTACCCAGGAGATCTACATACTTCGCTACGTCACGGAGTCACCTAGTGCAG”, for which the binding signal was 4570 fluorescence intensity (a.u.).
In the case of “TTGTCGTCCACGCCGCCATCTCCTTGGTCATCCGCAACAACGGAGTCACCTAGTGCAG”, the binding signal is 3430 fluorescence intensity (a.u.).
Under “ACACGTGGGACCCACGTGGGTCCCATGCTGACTCAGCTGCCGGAGTCACCTAGTGCAG” stands 28100 fluorescence intensity (a.u.); under “TGTCCCCGAACCGGATCTGCCCGATGCTCGCCGTCAGCATCGGAGTCACCTAGTGCAG”, 4300 fluorescence intensity (a.u.); under “ACTCTAAATTTAAACTTTTCACTCAATTGAAACTTTTCAACGGAGTCACCTAGTGCAG”, 24700 fluorescence intensity (a.u.).
Under “GATTACATGTAGACTATTTATCTACGTGGACAAAATCTCTCGGAGTCACCTAGTGCAG” stands 13100 fluorescence intensity (a.u.).
Turning to “CACATTGAGTCAGCTGCCACGTCGGATAAAACCGGAGTCACGGAGTCACCTAGTGCAG”, the binding signal is 15000 fluorescence intensity (a.u.).
Under “ATATATTCTATGTGGTCTGCCCACACGCAAGCATGAGCTCCGGAGTCACCTAGTGCAG” stands 3740 fluorescence intensity (a.u.); under “CATGTACACACCCACAGTCATCTGCTCATGTTTTCACGGTCGGAGTCACCTAGTGCAG”, 3630 fluorescence intensity (a.u.); under “TTCACACCCAGATAAATACAGCCTACTAGACCAATAGCCACGGAGTCACCTAGTGCAG”, 40000 fluorescence intensity (a.u.).
Under “AGAGGAAGAGGAAGAAGAGGTCATTCCGCCACGTCCCGGACGGAGTCACCTAGTGCAG” stands 7090 fluorescence intensity (a.u.); under “AGGGATTATGTGTGTGTAAGATATTTGTGACTAGTTTATTCGGAGTCACCTAGTGCAG”, 3630 fluorescence intensity (a.u.); under “CGGAAACAGATCATCAAACCCATACGTCAGTGATCCAAGTCGGAGTCACCTAGTGCAG”, 3410 fluorescence intensity (a.u.).
Under “AGATCACACACAACACGCACATCACGAACCGGACCAAACCCGGAGTCACCTAGTGCAG” stands 3660 fluorescence intensity (a.u.); under “TATACACCACGTTTGCTGGCTTGGCTTCCTTCCACACTCCCGGAGTCACCTAGTGCAG”, 4000 fluorescence intensity (a.u.).
“ATGTTGACTGGACTAGCACGTGTACGCCACGTAGACCAAACGGAGTCACCTAGTGCAG”: the binding signal is 4790 fluorescence intensity (a.u.).
Under “TCCAATCAGACGACTATTCCTATGTTTTACAATTCTCTATCGGAGTCACCTAGTGCAG” stands 51200 fluorescence intensity (a.u.).
Under “TGATTGCAACAGGTGGGCTGGTTTTGCGTCATTTGACCAGCGGAGTCACCTAGTGCAG” stands 51900 fluorescence intensity (a.u.).
Under “TCACGCTGACCAAACACCATCTGTTATTCTGTTTGTTTGTCGGAGTCACCTAGTGCAG” stands 3640 fluorescence intensity (a.u.).
Take “TGTACATTGTTTGAACTAATCAGTAATCATCACAGTGGTTCGGAGTCACCTAGTGCAG”: the binding signal was 3160 fluorescence intensity (a.u.).
